Test [1] can be described thus: qHTS assay to identify small molecule antagonists of the estrogen receptor alpha (ER-alpha) signaling pathway using the BG1 cell line in the presence of 0.1 nM 17-beta-estradiol - cell viability counter screen (AID 1259241). Note: nearly all actives have a fitted effect of over 40% in size. Put shortly: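 VM7Luc4E2 cells (endogenous ER-alpha, 4×ERE-luciferase), hormone-starved 5 days in charcoal-stripped FBS, were treated with compounds plus 0.1 nM 17beta-estradiol for 22 hr at 37C; viability read in same wells as CellTiter-Fluor live-cell protease fluorescence.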
On the technique in general: Quantitative high-throughput screening tests each substance at several concentrations.

Test [2] in a line: qHTS assay to identify small molecule antagonists of the androgen receptor (AR) signaling pathway using the MDA cell line in the presence of 0.5 nM R1881 - cell viability counter screen (AID 1259242). Note: nearly all actives have a fitted effect of over 45% in size. Note: potency is the fitted concentration of half-maximal effect. The gist of the method: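 Cells seeded at 3,000/well and allowed 5 hr at 37C, 0% CO2 before compound transfer and R1881 (0.5 nM final) addition; 16 hr later, live-cell protease fluorescence indicated cytotoxicity.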

Test [3] in a line: qHTS assay to identify small molecule HDAC inhibitors (AID 1259364).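 Note: wild-type HCT-116 cells with endogenous class I/II HDAC activity; top concentration of the series differs between compounds; nearly all actives have a fitted effect of over 45% in size.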 The gist of the method: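 HCT-116 wt cells, 1,500/well, overnight attach. Compounds (DMSO) 2 h, 37 °C. HDAC-Glo I/II, 30 min RT. Luminescence.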
Test [4] can be described thus: qHTS assay to identify small molecule HDAC inhibitors - cell viability counter screen (AID 1259365). Note: series mostly up to about 92 µM; nearly all actives have a fitted effect of over 50% in size. The gist of the method: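 Wild-type HCT-116 cells were seeded at 1,500 per well, incubated overnight at 37 C, then exposed to compounds in DMSO for 2hr. Viability was read by CellTiter-Glo luminescence after 30min at room temperature.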
Test [5] can be described thus: qHTS assay to identify small molecule antagonists of the sonic hedgehog signaling (Shh) pathway - cell viability counter screen (AID 1259367). Note: nearly all actives have a fitted effect of over 55% in size. Note: potency is the fitted concentration of half-maximal effect. The gist of the method:
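Fluorescence read-out (CellTiter-Fluor, 1 hr at 37C) taken after 23 hr compound treatment of 3T3 Gli1-Luc cells stimulated with conditioned medium. Cells were seeded at 2,000 per well and pre-incubated 4 hr.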

Test [6] can be described thus: qHTS assay to identify small molecule agonists of the sonic hedgehog signaling (Shh) pathway (AID 1259368; calls by dose curve; note: series mostly up to about 92 µM; nearly all actives have a fitted effect of over 15% in size). Put shortly: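 Following a 24 hr incubation with DMSO-dissolved compounds at 37 C, 5% CO2, Gli1-Luc NIH/3T3-derived cells received luciferase reagent for 30 min at room temperature prior to luminescence measurement.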
The nature of test [7]: qHTS assay to identify small molecule antagonists of the sonic hedgehog signaling (Shh) pathway (AID 1259369; calls by dose curve; note: nearly all actives have a fitted effect of over 45% in size; note: potency is the fitted concentration of half-maximal effect). The gist of the method:
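Read-out is luminescence from a firefly luciferase gene controlled by the Gli1 response element, in 3T3Gli1-Luc cells pre-incubated 4hr then exposed to compounds and conditioned medium for 24hr.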

The nature of test [8]: qHTS assay to identify small molecule agonists of the androgen receptor (AR) signaling pathway in the presence of an antagonist - cell viability counter screen (AID 1259379). Note: nearly all actives have a fitted effect of over 25% in size. Note: potency is the fitted concentration of half-maximal effect. The gist of the method: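 Each compound was tested at 15 concentrations on MDA-kb2 cells in the presence of 3.0uM nilutamide. Viability was measured by CellTiter-Fluor fluorescence after a 16 hr incubation at 37C in a CO2-free atmosphere.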

Test [9] can be described thus: qHTS assay to identify small molecule agonists of the estrogen receptor beta (ER-beta) signaling pathway - cell viability counter screen (AID 1259380). Note: nearly all actives have a fitted effect of over 30% in size. Note: potency is the fitted concentration of half-maximal effect. The gist of the method: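 Compounds dissolved in DMSO were pin-transferred onto ER-beta-UAS-bla HEK293T cells that had settled 6 hr, and exposure ran 16 hr at 37C. Following the reporter read, CellTiter-Glo luminescence after 30 min at room temperature indicated cytotoxicity.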

Test [10] can be described thus: qHTS assay to identify small molecule antagonists of the estrogen receptor beta (ER-beta) signaling pathway - cell viability counter screen (AID 1259382). Note: series mostly up to about 92 µM; nearly all actives have a fitted effect of over 55% in size. Put shortly: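 CellTiter-Glo ATP luminescence measured after the LiveBLAzer read in the same wells; ER-beta-UAS-bla HEK293T cells, 16 hr compound treatment with 1nM 17-beta-estradiol agonist at 37C, 5% CO2.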
A short description of test [11]: qHTS assay to identify small molecule agonists of the sonic hedgehog signaling (Shh) pathway - cell viability counter screen (AID 1259366). Note: nearly all actives have a fitted effect of over 50% in size. Put shortly: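 NIH/3T3-derived 3T3 Gli1-Luc cells (stable Gli1-responsive firefly luciferase reporter) were seeded, rested 4 hr at 37 C/5% CO2, then exposed to compounds in DMSO for 24 hr; viability was read by CellTiter-Fluor fluorescence in the same wells.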

Test [12] addresses Estrogen receptor beta (Homo sapiens) (UniProt Q92731). The test can be described thus: qHTS assay to identify small molecule agonists of the estrogen receptor beta (ER-beta) signaling pathway (AID 1259377; active = well fitted activation curve with a large enough effect in the signal ratio in the repeat runs, not every such curve was filed as active; the % refers to the signal ratio). The gist of the method: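 ER-beta-UAS-bla HEK293T (GripTite) cells carrying a UAS-driven beta-lactamase reporter, in medium with 2% charcoal-stripped FBS, were exposed to compounds for 16 hr at 37C; LiveBLAzer B/G FRET substrate was then added and fluorescence read after 2 hours at room temperature.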

Test [13] has the same target. As to the kind of experiment: qHTS assay to identify small molecule antagonists of the estrogen receptor beta (ER-beta) signaling pathway (AID 1259378; active = well fitted inhibition curve with a large enough effect in the signal ratio in the repeat runs, not every such curve was filed as active; the % refers to the signal ratio). Put shortly: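 ER-beta-UAS-bla HEK293T cells in 2% charcoal-stripped FBS medium treated with compound plus 1nM final 17-beta-estradiol for 16 hr at 37C. Beta-lactamase reporter read by FRET substrate fluorescence after 2 hours at room temperature.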

In test [14] the target is Estrogen receptor (Homo sapiens) (UniProt P03372). The test can be described thus: qHTS assay to identify small molecule antagonists of the estrogen receptor alpha (ER-alpha) signaling pathway using the BG1 cell line in the presence of 0.1 nM 17-beta-estradiol (AID 1259244). Note: nearly all actives have a fitted effect of over 50% in size. Put shortly:
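Luciferase signal from VM7Luc4E2 ERE-reporter cells, co-dosed with test compound and 0.1 nM final 17beta-estradiol for 22 h, read with ONE-Glo.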

Test [15] can be described thus: qHTS assay to identify small molecule phospholipidosis (PLD) inducers (AID 1259344; active = well fitted curve in the direction sought with a large enough effect; an effect the other way counts as inactive or inconclusive). The gist of the method: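 Read-out is LipidTOX Red fluorescence (ex 595/em 615) imaged in HepG2 cells after 24 h compound exposure at 37 C, with Hoechst nuclear counterstain (ex 352/em 461) allowing per-cell normalisation.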
For test [16], the target named is Estrogen receptor (Homo sapiens) (UniProt P03372). As to the kind of experiment: qHTS assay to identify small molecule agonists of the estrogen receptor alpha (ER-alpha) signaling pathway in the presence of an antagonist (AID 1259383; calls by dose curve; note: top concentration of the series differs between compounds; nearly all actives have a fitted effect of over 15% in size). Put shortly:
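Luminescent ERE-luciferase reporter, VM7Luc4E2 cells (endogenous ER-alpha); 10.0nM ICI-182,780 final; 15-point compound titration; 22hr at 37C; ONE-Glo, 30min RT.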

Test [17] in a line: qHTS assay to identify small molecule agonists or antagonists of the thyroid stimulating hormone receptor (TSHR) signaling pathway - wild type cell line counter screen (AID 1259384; calls by dose curve). The gist of the method:
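Wild-type Hek293 cells, 800/well, 18 h at 37C, then compound with Ro20-1724 for 30 min RT. cAMP by HTRF (cAMP-d2/anti-cAMP cryptate), 1 h RT, fluorescence read. 15 concentrations, triplicates.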

Test [18] concerns the target Androgen receptor (Homo sapiens) (UniProt P10275). As to the kind of experiment: qHTS assay to identify small molecule antagonists of the androgen receptor (AR) signaling pathway using the MDA cell line in the presence of 0.5 nM R1881 (AID 1259243). Note: nearly all actives have a fitted effect of over 50% in size. Note: potency is the fitted concentration of half-maximal effect. The gist of the method: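 Luminescence from an AR/GR-responsive MMTV-luciferase construct in MDA-kb2 breast carcinoma cells, read 30 min after ONE-Glo, following 16 hr co-treatment with compounds and 0.5 nM R1881.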

The target is the same in test [19]. The test can be described thus: qHTS assay to identify small molecule agonists of the androgen receptor (AR) signaling pathway in the presence of an antagonist (AID 1259381; calls by dose curve; note: nearly all actives have a fitted effect of over 15% in size). The gist of the method: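 Plated MDA-kb2 cells (3,000/well) were pre-incubated 5hr, given nilutamide (3.0uM final) or buffer, then dosed with compounds in DMSO at 15 concentrations. Luciferase activity was quantified by luminescence after 16hr at 37C.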

In PubChem BioAssay (Tox21) one finds Potency and outcome data, which are given here for ten molecules.

Values joined by “and” are separate entries in the source; they are usually repeats but may differ in a detail not shown here. Equal values may be shown once. Inconclusive results are not listed. More than one record can exist for a structure, and the calls need not agree. Active and inactive are the calls of the source. Unless noted, calls come from the whole dose curve; as a rule, active = well fitted curve in the direction sought with a large enough effect in the repeat runs; inconclusive = weak or mixed curves; inactive = no such curve, though single readings can be large; an effect the other way counts as inactive or inconclusive.

Chain of Estrogen receptor beta (Homo sapiens) (Q92731 whole entry, looked up): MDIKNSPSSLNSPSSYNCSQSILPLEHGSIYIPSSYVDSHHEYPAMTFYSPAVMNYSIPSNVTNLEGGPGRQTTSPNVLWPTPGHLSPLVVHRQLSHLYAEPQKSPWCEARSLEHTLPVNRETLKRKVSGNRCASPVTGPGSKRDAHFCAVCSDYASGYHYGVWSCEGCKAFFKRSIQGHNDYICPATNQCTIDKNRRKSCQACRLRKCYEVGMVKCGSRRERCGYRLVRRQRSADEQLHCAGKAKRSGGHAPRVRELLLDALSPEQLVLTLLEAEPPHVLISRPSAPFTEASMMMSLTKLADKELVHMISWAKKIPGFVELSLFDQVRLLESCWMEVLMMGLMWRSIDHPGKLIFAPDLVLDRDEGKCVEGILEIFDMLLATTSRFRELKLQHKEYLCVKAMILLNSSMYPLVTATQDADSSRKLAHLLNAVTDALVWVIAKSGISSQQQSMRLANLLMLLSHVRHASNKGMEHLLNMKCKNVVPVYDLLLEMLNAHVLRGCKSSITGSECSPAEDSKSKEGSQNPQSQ
Chain of Androgen receptor (Homo sapiens) (P10275 whole entry, looked up): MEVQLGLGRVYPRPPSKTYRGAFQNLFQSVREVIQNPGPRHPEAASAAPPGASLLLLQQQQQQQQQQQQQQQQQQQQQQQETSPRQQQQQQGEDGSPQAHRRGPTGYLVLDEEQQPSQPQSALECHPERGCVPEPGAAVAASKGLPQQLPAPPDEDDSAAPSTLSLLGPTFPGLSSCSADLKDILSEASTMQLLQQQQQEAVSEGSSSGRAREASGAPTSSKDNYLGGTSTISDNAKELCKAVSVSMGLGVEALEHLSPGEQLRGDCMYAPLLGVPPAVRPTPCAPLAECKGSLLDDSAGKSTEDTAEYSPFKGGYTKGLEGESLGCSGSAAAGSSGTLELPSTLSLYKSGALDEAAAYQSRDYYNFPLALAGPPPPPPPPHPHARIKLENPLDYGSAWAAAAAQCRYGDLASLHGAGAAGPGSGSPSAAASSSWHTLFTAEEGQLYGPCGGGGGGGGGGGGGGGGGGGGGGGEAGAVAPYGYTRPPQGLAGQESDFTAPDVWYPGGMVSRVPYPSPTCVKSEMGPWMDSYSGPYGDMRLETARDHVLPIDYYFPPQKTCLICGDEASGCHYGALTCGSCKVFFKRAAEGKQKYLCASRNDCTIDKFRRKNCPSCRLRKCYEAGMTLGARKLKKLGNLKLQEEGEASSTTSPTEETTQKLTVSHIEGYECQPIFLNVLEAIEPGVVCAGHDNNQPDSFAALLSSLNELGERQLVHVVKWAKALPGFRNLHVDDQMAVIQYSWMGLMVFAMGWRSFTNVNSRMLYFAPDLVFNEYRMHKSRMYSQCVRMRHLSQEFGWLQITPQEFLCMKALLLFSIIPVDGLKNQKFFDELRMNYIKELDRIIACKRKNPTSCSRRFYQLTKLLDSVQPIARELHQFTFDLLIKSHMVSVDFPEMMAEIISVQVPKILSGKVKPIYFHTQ
Chain of Estrogen receptor (Homo sapiens) (P03372 whole entry, looked up): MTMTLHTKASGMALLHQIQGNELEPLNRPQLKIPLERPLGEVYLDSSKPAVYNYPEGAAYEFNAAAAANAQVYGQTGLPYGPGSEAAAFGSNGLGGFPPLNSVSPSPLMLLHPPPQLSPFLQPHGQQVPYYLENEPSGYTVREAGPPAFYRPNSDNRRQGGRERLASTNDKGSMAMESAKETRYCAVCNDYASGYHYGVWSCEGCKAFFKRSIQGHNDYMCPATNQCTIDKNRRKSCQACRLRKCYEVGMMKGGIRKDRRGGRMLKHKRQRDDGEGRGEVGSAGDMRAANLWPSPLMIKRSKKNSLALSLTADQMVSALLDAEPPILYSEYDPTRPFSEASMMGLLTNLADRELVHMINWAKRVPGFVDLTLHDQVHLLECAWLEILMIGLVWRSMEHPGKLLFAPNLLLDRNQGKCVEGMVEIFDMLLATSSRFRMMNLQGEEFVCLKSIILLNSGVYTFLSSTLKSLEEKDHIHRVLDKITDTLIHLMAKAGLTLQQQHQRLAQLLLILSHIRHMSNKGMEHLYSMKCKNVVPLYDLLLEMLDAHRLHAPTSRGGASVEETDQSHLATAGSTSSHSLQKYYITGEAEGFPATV

For `O=S(=O)(O)c1ccc2cc(O)ccc2c1`, the Potency entry in [1], in [2], in [3], in test [5], in test [7] and in test [8] was “inactive” throughout. In addition, the Potency entry in [9] and in test [10] was “inactive” throughout. The molecule was classed as inactive in [4] and in test [6].

With `O=C(O)c1cccc([N+](=O)[O-])c1`, the Potency entry in test [1], in test [2], in [3], in test [11], in test [5] and in test [7] was “inactive” in each case. The Potency result in test [13], in test [8] and in test [9] was “inactive” in each case. The result in [4], in test [6] and in [12] was inactive.

As for `Cc1cn([C@H]2C[C@H](N=[N+]=[N-])[C@@H](CO)O2)c(=O)[nH]c1=O`, the Potency entry in [1], in [2], in test [14], in test [3], in test [8] and in test [9] was “inactive” each time. Further, the Potency entry in test [16] is “inactive”. The molecule was classed as inactive in [15], in test [4] and in [6]. In addition, the Potency in test [5] was 70.5 µM (active) and inactive; in test [7] it was 17.7 µM (active) and inactive.

For the molecule `O=C(c1ccccc1)C(O)c1ccccc1` (stereo unspecified), the Potency entry in test [1], in [2], in test [3], in test [11], in [5] and in [7] was “inactive” throughout. Moreover, the Potency entry in [13], in [8] and in test [9] was “inactive” each time. The molecule was classed as inactive in test [15], in test [4], in [6], in test [12] and in test [17].

With `NC(=O)c1ccccc1O`, the Potency entry in [1], in test [2], in [14], in [3], in [11] and in test [5] was “inactive” in each case. Moreover, the Potency entry in [7], in [13], in test [8], in [9] and in test [16] was “inactive” in each case. The result in test [15], in [4], in [6], in test [12] and in test [17] was inactive.

As for `NC(=O)NC1NC(=O)NC1=O` (stereo unspecified), the Potency entry in test [1], in test [2], in test [3], in [5], in test [7] and in test [8] was “inactive” throughout. In test [9], the Potency result was “inactive”. Also, the result in [15], in test [4], in test [6] and in test [17] was inactive.

For `Nc1ccc(S(=O)(=O)Nc2nccs2)cc1`, the Potency entry in test [1], in [2], in [14], in [3], in test [5] and in test [7] was “inactive” in each case. In addition, the Potency entry in test [8], in test [9], in test [10] and in test [16] was “inactive” in each case. Moreover, the result in [15], in test [4], in test [6] and in test [17] was inactive.

Turning to `O=C(O)CCCCC(=O)O`, the Potency entry in test [1], in [2], in test [14], in test [3], in test [5] and in [7] was “inactive” in each case. Further, the Potency entry in test [8], in test [9], in [10] and in [16] was “inactive” throughout. Further, the call in test [15], in test [4], in test [6] and in test [17] was inactive.

For the molecule `NC(=O)c1cnccn1`, the Potency result in test [1], in [2], in test [14], in test [3], in test [5] and in test [7] was “inactive” throughout. For the same molecule, the Potency entry in test [13], in [8] and in test [16] was “inactive” in each case. For the same molecule, the outcome in [15], in test [4], in [6] and in [12] was inactive. In addition, in test [9], the Potency result is “inactive and 33.5 µM (active)”.

`c1ccc2[nH]ccc2c1`: the Potency in test [2] was 9.53 µM (active) and inactive; in test [18] it was 2.39 µM (active) and inactive; in test [7], 6.01 µM (active) and inactive; in [8], 7.57 µM (active) and inactive; in test [9], 26.9 µM (active) and inactive. Moreover, the molecule was called inactive in [15], in test [4], in [6], in test [12] and in [17]. In addition, the Potency result in test [3], in test [5], in test [13] and in test [19] was “inactive” throughout.
